Experiment [1] can be described thus: NCI Yeast Anticancer Drug Screen. Data for the rad50 strain (AID 155).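 Further: 0% = growth of vehicle-only cultures of the same strain.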 The settings on record: S. cerevisiae rad50 strain growth inhibition; at 50.0 µM; stronger effect = higher value. The procedure, abridged:
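Relative growth inhibition (compound vs vehicle) was measured in yeast with a defined repair-gene alteration.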

The nature of experiment [2]: NCI Yeast Anticancer Drug Screen. Data for the mec2-1 strain (AID 157). The conditions noted are these: S. cerevisiae mec2-1 strain, at 50.0 µM, stronger effect = higher value. A digest of the protocol:
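Vehicle-treated cultures served as reference for growth inhibition of compound-exposed mec2-1 yeast.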

Experiment [3] can be described thus: NCI Yeast Anticancer Drug Screen. Data for the sgs1 mgt1 strain (AID 161).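 Further: 0% = growth of cultures given vehicle only.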 The conditions noted are these: S. cerevisiae sgs1 mgt1 strain, at 50.0 µM, stronger effect = higher value. The procedure, abridged: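 Mutant yeast exposed to compound; growth scored against vehicle-only wells.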
The nature of experiment [4]: NCI Yeast Anticancer Drug Screen. Data for the cln2 rad14 strain (AID 165).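 Further: 0% = growth equal to vehicle treated cultures.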 The conditions noted are these: S. cerevisiae cln2 rad14 strain, at 50.0 µM, stronger effect = higher value. The procedure, abridged:
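Each compound was tested on cln2 rad14 yeast. Inhibition of growth was calculated against vehicle-exposed controls.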

Experiment [5] is described as follows: NCI Yeast Anticancer Drug Screen. Data for the bub3 strain (AID 167). The settings on record: S. cerevisiae bub3 mutant strain, at 50.0 µM, stronger effect = higher value. The procedure, abridged:
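Screening used yeast with an engineered genetic alteration affecting cell cycle control. Compound-exposed cultures were compared with vehicle cultures, and reduced growth was taken as inhibition.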

Experiment [6] in a line: NCI Yeast Anticancer Drug Screen. Data for the mlh1 rad18 strain (AID 175). The conditions noted are these: S. cerevisiae mlh1 rad18 strain growth inhibition; at 50.0 µM; stronger effect = higher value. A digest of the protocol:
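Vehicle-treated cultures served as the reference for growth inhibition in a yeast strain carrying DNA damage repair alterations exposed to each compound.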

The panel holds about 79,000 compounds, 15% with a hit somewhere; the sample as a whole holds those more often. Values without a mark were called inactive. The source made the active and inactive calls. No stated cut-off is given here; in the data, active means growth inhibition above about 70%; inactive means the rest.

Consider `O=C(O)c1ccc(Cl)cc1CC(Cl)(Cl)Cl`, for which the growth inhibition in experiment [1] was 3.55%; in experiment [2], 25.5%; in experiment [3], 15.1%; in experiment [4], 24.5%; in experiment [5], 21.1%; in experiment [6], 17.1%.
For the compound `CCOC(=O)C(CC(c1ccc2c(c1)OCO2)C(C(=O)OCC)[N+](=O)[O-])C(=O)OCC` (stereo unspecified), the growth inhibition in experiment [1] is 61.2%; in experiment [2], 23.9%; in experiment [3] it was 58.6%; in experiment [4] it was 27.3%; in experiment [5], 15.6%; in experiment [6], 39.3%.
As for `Nc1cc(=O)[nH]c2ncnn12`, the growth inhibition in experiment [1] is 18.2%; in experiment [2], -12%; in experiment [3] it was 2.4%; in experiment [4], 6.2%; in experiment [5], 4%; in experiment [6] it was 20.1%.
With `Cc1cc2c(cc1C)N1C(Cl)=C3CCCCC3=C(C#N)C1N2` (stereo unspecified), the growth inhibition in experiment [1] was 30.7%; in experiment [2], 30.4%; in experiment [3], 20.5%; in experiment [4] it was 28.3%; in experiment [5] it was 13.9%; in experiment [6] it was -8.95%.
Turning to `C=C1c2[nH]c3ccccc3c2CC(C(=O)O)N1C(O)c1ccc(S(=O)(=O)O)cc1` (stereo unspecified), the growth inhibition in experiment [1] was 11.5%; in experiment [2], -7.95%; in experiment [3] it was -3.5%; in experiment [4], -45.6%; in experiment [5], -8.05%; in experiment [6], 3.75%.
Consider `Cc1ccc(C(=O)c2ccccc2Cc2cccc3ccccc23)c(C)c1`, for which the growth inhibition in experiment [1] is 4.35%; in experiment [2], 6.6%; in experiment [3], 1.2%; in experiment [4], -13.7%; in experiment [5] it was 12.6%; in experiment [6], -14.5%.
Consider `CN(C)c1cc2ccccc2oc1=O`, for which the growth inhibition was 5.3% in experiment [1]; -0.75% in experiment [2]; -2% in experiment [3]; -5.75% in experiment [4]; 9% in experiment [5]; 6.45% in experiment [6].
Consider `N#CCCOC(=O)Nc1ccccc1`, for which the growth inhibition is 21.9% in experiment [1]; 2.4% in experiment [2]; -6.7% in experiment [3]; -40.6% in experiment [4]; -8.3% in experiment [5]; 0.6% in experiment [6].
For `COc1ccc(-c2nnc(CCCCCCCCc3nnc(-c4ccc(OC)cc4)n3N)n2N)cc1`, the growth inhibition was -8.05% in experiment [1]; -23.9% in experiment [2]; -9.45% in experiment [3]; 0.8% in experiment [4]; -2.7% in experiment [5]; -1% in experiment [6].
Consider `NC(CSSCC(NC(=O)CNC(=O)OCc1ccccc1)C(=O)O)C(=O)O` (stereo unspecified), for which the growth inhibition in experiment [1] was -13.3%; in experiment [2], -38%; in experiment [3], -11.2%; in experiment [4], -62.8%; in experiment [5], -1.05%; in experiment [6] it was 2%.
On to `Cc1cccc(C(=O)OC(=O)c2cccc(C)c2)c1`, for which the growth inhibition in experiment [1] is -3.85%; in experiment [2] it was -37%; in experiment [3], -9.75%; in experiment [4], -6%; in experiment [5] it was -23.9%; in experiment [6] it was 10.3%.
On to `O=NN(CCCl)C(=O)NC1c2cc(Cl)ccc2-c2c(Cl)cc(Cl)cc21` (stereo unspecified), for which the growth inhibition was 84.3% (active) in experiment [1]; 59.3% in experiment [2]; 73.7% (active) in experiment [3]; 48.5% in experiment [4]; 22.8% in experiment [5]; 86.5% (active) in experiment [6].
As for `CN=C(N)N/N=C(\c1ccccc1)c1ccc(Cl)cc1`, the growth inhibition in experiment [1] is 43.4%; in experiment [2], 11.6%; in experiment [3], 43.1%; in experiment [4], 3.55%; in experiment [5], 34.6%; in experiment [6], 72.9% (active).
For the compound `COc1ccc(N2C(=O)C3c4[nH]c5ccccc5c4C4CCCCCCCCCCC4C3C2=O)cc1` (stereo unspecified), the growth inhibition was 9.95% in experiment [1]; -19.6% in experiment [2]; -3.2% in experiment [3]; -65.3% in experiment [4]; -26.4% in experiment [5]; -4.2% in experiment [6].
In the case of `Cc1cccc(N=C/C=C/c2ccccc2)c1C`, the growth inhibition in experiment [1] is 0.85%; in experiment [2], -6.4%; in experiment [3], -20.7%; in experiment [4], -50.6%; in experiment [5], -4.7%; in experiment [6], -5.85%.
On to `C=CCSc1ccc(Cl)cc1[N+](=O)[O-]`, for which the growth inhibition in experiment [1] was 18.8%; in experiment [2] it was -3.4%; in experiment [3] it was 6.05%; in experiment [4], -8.45%; in experiment [5], 4%; in experiment [6] it was 0.3%.
For the compound `Cc1ccc(S(=O)(=O)NNC(=O)c2ccc[nH]2)cc1`, the growth inhibition is -1.5% in experiment [1]; -24.2% in experiment [2]; -7.85% in experiment [3]; 7.65% in experiment [4]; 9.9% in experiment [5]; 6.35% in experiment [6].
For `COc1ccc(NC(=O)CC(=O)N/N=C(/C)c2cc3cc(N=Nc4ccccc4Cl)ccc3oc2=O)cc1`, the growth inhibition is 11.3% in experiment [1]; 14.2% in experiment [2]; 24.1% in experiment [3]; 34% in experiment [4]; -11.8% in experiment [5]; -10.2% in experiment [6].
As to `CCOC(=O)c1c2ccc(/C=C/c3ccccn3)ccc-2c(C(=O)OCC)c1N`, the growth inhibition is 15.2% in experiment [1]; -4.75% in experiment [2]; -1% in experiment [3]; 13% in experiment [4]; 0.9% in experiment [5]; -3.1% in experiment [6].
`CC1C=CC(O)[C@]2(CO)CC3(CCC12)OCCO3` (stereo partly specified): the growth inhibition in experiment [1] is -13.7%; in experiment [2] it was 3.95%; in experiment [3] it was -13.6%; in experiment [4], 17.6%; in experiment [5] it was -12.7%; in experiment [6] it was -16.3%.
As for `CC(C)CC1=C(N(C)C)C(=O)C=C(N(C)C)C1=O`, the growth inhibition in experiment [1] is -0.35%; in experiment [2] it was -9.4%; in experiment [3] it was 10.2%; in experiment [4], -5.65%; in experiment [5], -9.85%; in experiment [6] it was -13.4%.

The values above are taken from PubChem BioAssay (NCI).
